Drawing on PubChem BioAssay (NCATS), this text covers Potency for 40 compounds.

Results filed as inconclusive are left out. Activity calls are given as the source filed them. Calls come from the whole dose curve; as a rule, active = well fitted cell-killing curve with a large enough effect; inconclusive = small, poorly fitted or top-dose-only effect, or effect the other way; inactive = no such curve, though single readings can be large or run the other way. Non-standard residues stand in square brackets, D forms with d. Residues, ends and D or L forms follow the SMILES beside them. *: point of attachment. Nva = CCC[C@H](N)C(=O)O; Cbz = O=C(OCc1ccccc1)*
Potency is the fitted concentration of half-maximal effect.

The assay in a line: Quantitative High-Throughput drug screen in 47 multiple myeloma cell lines against the NCATS MIPE library collection: KMS11_JCRBsus cell viability assay (AID 1919873). Note: nearly all actives have a fitted effect of over 50% in size. To be noted: KMS11 myeloma viability, CellTiter-Glo ATP luminescence, 48 h; series mostly up to 45.8 µM. The source says:
PI: Beverly A. Mock Ph.D.
Laboratory of Cancer Biology and Genetics,
Center for Cancer Research, National Cancer Institute,
National Institute of Health, Bethesda, Maryland
Drug resistance and disease progression are common in multiple myeloma (MM) patients, underscoring the need for new therapeutic combinations. […] We hypothesized that effective combinations would reduce MYC expression and enhance p16 activity. […] These preclinical data identify potentially useful drug combinations for evaluation in drug-resistant MM and reveal potential mechanisms of combined drug sensitivity.
Described herein is the primary MIPE qHTS used to cherrypick compounds. Validated compounds were then further tested for potential synergistic activiy.
[1] Peat TJ, Gaikwad SM, Dubois W, Gyabaah-Kessie N, Zhang S, Gorjifard S, Phyo Z, Andres M, Hughitt VK, Simpson RM, Miller MA, Girvin AT, Taylor A, Williams D, D'Antonio N, Zhang Y, Rajagopalan A, Flietner E, Wilson K, Zhang X, Shinn P, Klumpp-Thomas C, McKnight C, Itkin Z, Chen L, Kazandijian D, Zhang J, Michalowski AM, Simmons JK, Keats J, Thomas CJ, Mock BA. Drug combinations identified by high-throughput screening promote cell cycle transition and upregulate Smad pathways in myeloma. Cancer Lett. 2023 Aug 1;568:216284. doi: 10.1016/j.canlet.2023.216284. Epub 2023 Jun 24. PMID: 37356470; PMCID: PMC10408729.
SEQUENCE No. (e.g., 1, 2, 3, etc.); […] (e.g., Cells, Incubation, Reagent, etc.); VALUE and DESCRIPTION.
1; Cells; 5 uL; white, solid bottom 1536-well Greiner assay plate.
2; Compounds; 23 nL; Kalypsis pin tool (Wako USA) equipped with a 1536-well pin head to transfer to the assay plates.
3; Incubation; 48 hours; 37C incubation.
4; Reagent;5uL; CellTiter Glo (Promega).
5; Detector; 425V; Luminescence; Viewlux PerkinElmer.
NOTES (numbers refer to Sequence numbers above)
1. The cell-based screening methods employed in this study were like those previously published. Briefly, the corresponding myeloma cell lines were screened in 1,536-well plates with 500 cells, 5-uL per well for inhibition of cell viability (assessed by measuring ATP levels with CellTiterGlo).
2. NCATS MIPE 4.0 library of approved and investigational drugs were added using the Kalypsis pin tool. Wells treated with DMSO only for 100% viability and media only for 0% viability were used as controls.
3. The assay plates were covered and incubated for 48 hours in a 37C, 5% CO2 incubator with controlled humidity.
4. After 48 hours, CellTilter-GloTM luminescent substrate mix (Promega) reagent was added to the assay plate and plates we incubated for 5 min at room temperature.
5. Signal was measured as median relative luminescence units on a ViewLux (PerkinElmer) multiplate reader.
[1] Heske CM, Davis MI, Baumgart JT, Wilson K, Gormally MV, Chen L, Zhang X, Ceribelli M, Duveau DY, Guha R, Ferrer M, Arnaldez FI, Ji J, Tran HL, Zhang Y, Mendoza A, Helman LJ, Thomas CJ. Matrix Screen Identifies Synergistic Combination of PARP Inhibitors and Nicotinamide Phosphoribosyltransferase (NAMPT) Inhibitors in Ewing Sarcoma. Clin Cancer Res. 2017 Dec 1;23(23):7301-7311. doi: 10.1158/1078-0432.CCR-17-1121. Epub 2017 Sep 12. PMID: 28899971; PMCID: PMC6636827.
In general terms: Cellular ATP, detected with luciferase, serves as a proxy for viable cell number.
In the case of `C[C@H]1C[C@H]2[C@@H]3CCC4=CC(=O)C=C[C@]4(C)[C@@H]3C(=O)C[C@]2(C)[C@@]1(O)C(=O)CO`, the Potency result was “inactive”.

As for `O=C(Nc1cc2cc[nH]c2cn1)c1ccccc1`, the Potency is 11800 nM (active).

For the compound `CCN(C(=O)c1c(O)c2c(Cl)cccc2n(C)c1=O)c1ccccc1`, the Potency result was “inactive”.

`Cn1cnc(=N)c2[nH]cnc21`: the Potency is 93.5 nM (active).

With `COc1cccc2c1C(=O)c1c(O)c3c(c(O)c1C2=O)C[C@@](O)(C(C)=O)C[C@H]3O[C@H]1C[C@H](N)[C@H](O)[C@H](C)O1`, the Potency was 93.5 nM (active).

For `CCOC(=O)C=C[C@H](C[C@@H]1CCNC1=O)NC(=O)[C@@H](CC(=O)[C@@H](NC(=O)c1cc(C)on1)C(C)C)Cc1ccc(F)cc1`, the Potency result was “inactive”.

With `COC(=O)C=CC(=O)OC`, the Potency result is “inactive”.

In the case of `C[C@@H](Cc1cc2c(c(C(N)=O)c1)N(CCCO)CC2)NCCOc1ccccc1OCC(F)(F)F`, the Potency result is “inactive”.

`CCCc1nc(C(C)(C)O)c(C(=O)O)n1Cc1ccc(-c2ccccc2-c2nn[nH]n2)cc1`: the Potency entry is “inactive”.

`CCOC(=O)[C@@H](N)Cc1ccc(-c2cc(O[C@H](c3ccc(Cl)cc3-n3ccc(C)n3)C(F)(F)F)nc(N)n2)cc1`: the Potency was 16600 nM (active).

Take `CC(=O)O[C@]1(C(C)=O)CC[C@H]2[C@@H]3C=C(C)C4=CC(=O)CC[C@]4(C)[C@@H]3CC[C@@]21C`: the Potency result was “inactive”.

Turning to `Cc1cnc(NC(=O)Nc2cc(Br)c(C)cc2OC[C@@H]2CNCCO2)cn1`, the Potency is 5260 nM (active).

With `C[C@H](NC(=O)[C@@H](O)c1cc(F)cc(F)c1)C(=O)N[C@@H]1C(=O)N(C)c2ccccc2-c2ccccc21`, the Potency was 1870 nM (active).

In the case of `CCC[C@@H](C=O)NC(=O)[C@H](CC(C)C)NC(=O)[C@H](CC(C)C)NC(=O)OCc1ccccc1` (Cbz-Leu-Leu-[Nva]-aldehyde), the Potency was 148 nM (active).

With `N#Cc1c(NC(=O)c2cccc3ccccc23)sc2c1CCCC2`, the Potency was 148 nM (active).

`COc1ccc(S(=O)(=O)Nc2cccnc2Nc2ccc(O)cc2)cc1`: the Potency was 41.8 nM (active).

Consider `CCNC(=O)Nc1ccc(-c2nc3c(c(N4CCOC[C@H]4C)n2)CCN(C2COC2)C3)cc1`, for which the Potency is 296 nM (active).

In the case of `NC(=NCCCCCCN=C(N)N=C(N)Nc1ccc(Cl)cc1)N=C(N)Nc1ccc(Cl)cc1`, the Potency is 14800 nM (active).

With `C[N+]1(C)[C@@H]2C[C@@H](OC(=O)C(O)(c3cccs3)c3cccs3)C[C@H]1[C@@H]1O[C@@H]12`, the Potency result is “inactive”.

Turning to `O=C(Nc1cccc(Nc2ncc(Br)c(NCCc3cnc[nH]3)n2)c1)N1CCCC1`, the Potency is 8330 nM (active).

For `Cc1ncc(-c2ccnc(Nc3ccc(S(C)(=O)=O)cc3)n2)n1C(C)C`, the Potency is 2090 nM (active).

Regarding `C=C1C[C@@]2(O)O[C@@]3(C[C@H]2C(C)C)[C@H](C)CC[C@H]13`, the Potency result is “inactive”.

For the compound `CON=C(C(=O)N[C@@H]1C(=O)N2C(C(=O)O)=C(CSC(=O)c3ccco3)CS[C@H]12)c1csc(N)n1`, the Potency entry is “inactive”.

Take `O=C(O)c1ccc(Nc2ncc3c(n2)-c2ccc(Cl)cc2C(c2c(F)cccc2F)=NC3)cc1`: the Potency was 132 nM (active).

Consider `C=CC(=O)Nc1cccc(Nc2nc(NC3CCC(N(C)C)CC3)nc3c2ncn3C(C)C)c1` (stereo not given), for which the Potency is 372 nM (active).

With `Cn1cc(C[C@@H](N)C(=O)O)c2ccccc21`, the Potency result is “inactive”.

For `C[C@]12C=CC(=O)N[C@@H]1CC[C@H]1[C@H]3CC[C@@H](C(=O)Nc4cc(C(F)(F)F)ccc4C(F)(F)F)[C@@]3(C)CC[C@@H]12`, the Potency result is “inactive”.

For `CC(C)c1cc(C(C)C)c(CC(=O)NS(=O)(=O)Oc2c(C(C)C)cccc2C(C)C)c(C(C)C)c1`, the Potency is 2350 nM (active).

Turning to `O=C(C=Cc1ccc(CN(CCO)CCc2c[nH]c3ccccc23)cc1)NO`, the Potency was 52.6 nM (active).

Turning to `CN(C)c1ccc(C(=O)NCCCCCCC(=O)NO)cc1`, the Potency is 743 nM (active).

In the case of `CC(C)N(CC[C@H](c1ccccc1)c1cc(CO)ccc1O)C(C)C`, the Potency entry is “inactive”.

With `CN[C@@H]1C[C@H]2O[C@@](C)([C@H]1OC)n1c3ccccc3c3c4c(c5c6ccccc6n2c5c31)C(=O)N[C@H]4O`, the Potency was 264 nM (active).

Turning to `N#Cc1cc(NC(=O)Nc2nnc(-c3ccncc3)s2)ccc1-c1cn[nH]c1`, the Potency entry was “inactive”.

For `CC(C)(O)Cn1c(NC(=O)c2ccc(-c3cn[nH]c3)s2)nc2cc(CN3CCOCC3)ccc21`, the Potency was 743 nM (active).

Regarding `NC(=O)c1ncn([C@@H]2O[C@H](CO)[C@@H](O)[C@@H]2O)c1O`, the Potency result was “inactive”.

As for `OC[C@@H](O)[C@@H](O)[C@H](O)[C@@H](O)CO`, the Potency entry was “inactive”.

As for `COC(=O)[C@H](CCCN=C(N)N)NS(=O)(=O)c1ccc(C)cc1`, the Potency result was “inactive”.

With `Cc1cc(Nc2ncc3c(n2)N(C)C(=O)N(c2cc(NC(=O)c4cccc(C(F)(F)F)c4)ccc2C)C3)n(C)n1`, the Potency was 235 nM (active).

As for `Nc1ccc(C(=O)Nc2cccc(-c3nc(N4CCOCC4)c4oc5ncccc5c4n3)c2)cn1`, the Potency was 6620 nM (active).

Take `CCC[C@H]1C[C@H](C(=O)N[C@@H]([C@@H]2O[C@@H](SC)[C@@H](O)[C@@H](O)[C@@H]2O)[C@H](C)Cl)N(C)C1`: the Potency entry is “inactive”.
